The panel holds about 79,000 compounds, 15% with a hit somewhere; the sample as a whole holds those more often. The source made the active and inactive calls. No stated cut-off is given here; in the data, active means growth inhibition above about 70%; inactive means the rest.
Key:
[1] = NCI Yeast Anticancer Drug Screen. Data for the rad52 strain (AID 147);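 further: 0% = growth of vehicle-treated control cultures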; conditions: S. cerevisiae rad52 mutant growth inhibition, active compounds read high
Method in brief: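 Inhibition of yeast growth, referenced to vehicle controls, was the measured output for a strain with defective DNA damage repair.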

[2] = NCI Yeast Anticancer Drug Screen. Data for the wt1 strain (AID 149);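 further: 0% = growth of vehicle-treated wt1 cultures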; conditions: S. cerevisiae wt1 strain (SPY 50644) growth inhibition, active compounds read high
Method in brief: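 The wt1 strain was treated with compounds, and growth was compared with vehicle-treated cultures to give inhibition.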

[3] = NCI Yeast Anticancer Drug Screen. Data for the rad50EPP+ strain (AID 151);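 further: 0% = growth of vehicle-treated control cultures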; conditions: S. cerevisiae rad50 mutant strain, active compounds read high
Method in brief: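 Genetically defined yeast (rad50EPP+, DNA damage repair alteration) is grown with compound, and inhibition of growth is expressed relative to vehicle-treated controls.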

[4] = NCI Yeast Anticancer Drug Screen. Data for the mgt1 strain (AID 153); conditions: S. cerevisiae mgt1 mutant growth inhibition, active compounds read high
Method in brief: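 In the mgt1 strain, test compounds were added and growth inhibition was determined relative to vehicle-treated controls.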

[5] = NCI Yeast Anticancer Drug Screen. Data for the rad50 strain (AID 155);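 further: 0% = growth of vehicle-only cultures of the same strain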; conditions: S. cerevisiae rad50 strain growth inhibition, active compounds read high
Method in brief: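 Cells are treated with compound, grown, and their growth is then scored against vehicle-only cultures of the same repair-deficient yeast strain.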

[6] = NCI Yeast Anticancer Drug Screen. Data for the mec2-1 strain (AID 157); conditions: S. cerevisiae mec2-1 strain, active compounds read high
Method in brief: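 Each compound was tested on mec2-1 yeast, a strain altered in DNA damage repair or cell cycle control. Growth inhibition is reported relative to vehicle.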

[7] = NCI Yeast Anticancer Drug Screen. Data for the rad14 strain (AID 159);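 further: 0% = growth of vehicle-treated control cultures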; conditions: S. cerevisiae rad14 strain growth inhibition, active compounds read high
Method in brief: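 Readout: yeast growth inhibition, referenced to vehicle-only cultures. Strain bears a defined alteration in DNA damage repair.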

[8] = NCI Yeast Anticancer Drug Screen. Data for the sgs1 mgt1 strain (AID 161);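 further: 0% = growth of cultures given vehicle only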; conditions: S. cerevisiae sgs1 mgt1 strain, active compounds read high
Method in brief: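 Read-out: growth inhibition vs vehicle controls. Cells: mutant yeast strain deficient in DNA damage repair.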

[9] = NCI Yeast Anticancer Drug Screen. Data for the CLN2oe strain (AID 163);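 further: 0% = growth of vehicle-only control cultures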; conditions: S. cerevisiae CLN2oe strain, active compounds read high
Method in brief: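 First, the altered yeast strain was treated with each compound; second, its growth was measured; finally, inhibition was derived by comparison with vehicle controls.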

[10] = NCI Yeast Anticancer Drug Screen. Data for the cln2 rad14 strain (AID 165);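 further: 0% = growth equal to vehicle treated cultures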; conditions: S. cerevisiae cln2 rad14 strain, active compounds read high
Method in brief: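 Test compounds were added to cln2 rad14 yeast cultures; inhibition of growth was then determined by comparison with vehicle treatment.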

[11] = NCI Yeast Anticancer Drug Screen. Data for the bub3 strain (AID 167); conditions: S. cerevisiae bub3 mutant strain, active compounds read high
Method in brief: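 Part of a panel of yeast mutants defective in DNA damage repair or cell cycle regulation. Each strain is grown with compound, and inhibition is calculated relative to solvent-treated cultures.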

[12] = NCI Yeast Anticancer Drug Screen. Data for the wt2 strain (AID 169);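 further: 0% = growth of vehicle-treated yeast cultures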; conditions: S. cerevisiae wt2 strain growth inhibition, active compounds read high
Method in brief: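 The panel's yeast strains carry defined changes in DNA repair or cell cycle genes. Each strain is grown with compound, and growth loss is scored relative to vehicle.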

[13] = NCI Yeast Anticancer Drug Screen. Data for the sgs1 strain (AID 173);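 further: 0% = growth of vehicle-only control cultures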; conditions: S. cerevisiae sgs1 mutant, active compounds read high
Method in brief: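 Vehicle-treated cultures served as reference for growth inhibition of a yeast strain altered in DNA damage repair or cell cycle control after compound exposure.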

[14] = NCI Yeast Anticancer Drug Screen. Data for the mlh1 rad18 strain (AID 175); conditions: S. cerevisiae mlh1 rad18 strain growth inhibition, active compounds read high
Method in brief: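 Inhibition values reflect reduced growth of mutant yeast versus vehicle-treated controls following compound exposure; the mutations affect DNA damage repair.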

[15] = NCI Yeast Anticancer Drug Screen. Data for the rad18 strain (AID 177); conditions: S. cerevisiae rad18 mutant growth inhibition, active compounds read high
Method in brief: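 Steps: expose repair-mutant yeast to compound; measure growth; express as inhibition relative to vehicle control.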

[16] = NCI Yeast Anticancer Drug Screen. Data for the mlh1 strain (AID 171);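 further: 0% = growth of vehicle-treated control cultures of the same strain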; conditions: S. cerevisiae mlh1 strain growth inhibition, active compounds read high
Method in brief: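 Inhibition values reflect reduced yeast growth in the presence of compound, referenced to vehicle controls, using a strain chosen for its alteration in DNA repair or cell cycle control.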

[17] = at 5.0 µM (retest, dose inferred, filed as 0.5)
[18] = at 50.0 µM (retest, dose inferred, filed as 5.0)

Measured: growth inhibition

CCOc1ccc2c(c1)c(CC(=O)O)cn2C
active: [1]; at 100.0 µM 85% | [3]; at 11.0 µM 71% | [3]; at 33.0 µM 94% | [3]; at 100.0 µM 97% | [5]; at 33.0 µM 92% | [5]; [18] 94% | [5]; at 100.0 µM 98% | [7]; at 100.0 µM 75% | [11]; [18] 81% | [11]; at 50.0 µM 79.8% | [11]; at 100.0 µM 87% | [13]; at 100.0 µM 89% | [14]; [18] 92% | [14]; at 50.0 µM 88.2% | [15]; at 100.0 µM 87%
inactive: [1]; at 1.2 µM 0% | [1]; at 3.7 µM 7% | [1]; at 11.0 µM 20% | [1]; at 33.0 µM 60% | [2]; at 1.2 µM -4% | [2]; at 3.7 µM -3% | [2]; at 11.0 µM 3% | [2]; at 33.0 µM 28% | [2]; at 100.0 µM 54% | [3]; at 1.2 µM 6% | [3]; at 3.7 µM 27% | [4]; at 1.2 µM -3% | [4]; at 3.7 µM -6% | [4]; at 11.0 µM 1% | [4]; at 33.0 µM 18% | [4]; at 100.0 µM 51% | [5]; at 1.2 µM -6% | [5]; at 3.7 µM 7% | [5]; [17] -74% | [5]; at 11.0 µM 48% | [5]; at 50.0 µM 32.8% | [6]; at 1.2 µM 1% | [6]; at 3.7 µM -2% | [6]; [17] -40% | [6]; at 11.0 µM -7% | [6]; at 33.0 µM 27% | [6]; [18] 3% | [6]; at 50.0 µM 38.6% | [6]; at 100.0 µM 48% | [7]; at 1.2 µM 4% | [7]; at 3.7 µM 7% | [7]; at 11.0 µM 20% | [7]; at 33.0 µM 57% | [8]; [17] -38% | [8]; [18] 63% | [8]; at 50.0 µM 23.4% | [9]; at 1.2 µM -3% | [9]; at 3.7 µM -1% | [9]; at 11.0 µM 6% | [9]; at 33.0 µM 24% | [9]; at 100.0 µM 40% | [10]; [17] -47% | [10]; [18] -21% | [10]; at 50.0 µM 18.8% | [11]; at 1.2 µM -10% | [11]; at 3.7 µM 0% | [11]; [17] -49% | [11]; at 11.0 µM 12% | [11]; at 33.0 µM 50% | [12]; at 1.2 µM -3% | [12]; at 3.7 µM -3% | [12]; at 11.0 µM -3% | [12]; at 33.0 µM 16% | [12]; at 100.0 µM 61% | [13]; at 1.2 µM -1% | [13]; at 3.7 µM -3% | [13]; at 11.0 µM 21% | [13]; at 33.0 µM 63% | [14]; [17] -81% | [15]; at 1.2 µM 3% | [15]; at 3.7 µM 5% | [15]; at 11.0 µM 26% | [15]; at 33.0 µM 57%

Cc1nc(-c2ccccc2)c(-c2ccccc2)s1
inactive: [1]; at 1.2 µM 23% | [1]; at 3.7 µM 0% | [1]; at 11.0 µM 17% | [1]; at 33.0 µM 68% | [2]; at 1.2 µM -12% | [2]; at 3.7 µM 9% | [2]; at 11.0 µM 9% | [2]; at 33.0 µM 59% | [3]; at 1.2 µM -24% | [3]; at 3.7 µM 4% | [3]; at 11.0 µM 29% | [3]; at 33.0 µM 50% | [3]; at 100.0 µM 65% | [4]; at 1.2 µM 24% | [4]; at 3.7 µM 8% | [4]; at 11.0 µM 44% | [5]; at 1.2 µM -29% | [5]; at 3.7 µM -24% | [5]; at 11.0 µM -19% | [6]; at 1.2 µM 3% | [6]; at 3.7 µM 26% | [6]; at 11.0 µM 24% | [6]; at 33.0 µM 67% | [7]; at 1.2 µM 9% | [7]; at 3.7 µM 10% | [7]; at 11.0 µM 7% | [8]; [17] -6% | [9]; at 1.2 µM -2% | [9]; at 3.7 µM -17% | [9]; at 11.0 µM 1% | [9]; at 33.0 µM 39% | [10]; at 50.0 µM 66.1% | [11]; at 1.2 µM 6% | [11]; at 3.7 µM 2% | [11]; [17] 8% | [11]; at 11.0 µM 22% | [12]; at 1.2 µM -38% | [12]; at 3.7 µM -16% | [12]; at 11.0 µM -20% | [16]; at 1.2 µM 29% | [16]; at 3.7 µM 16% | [16]; at 11.0 µM 41% | [15]; at 1.2 µM -10% | [15]; at 3.7 µM 8% | [15]; at 11.0 µM 6% | [15]; at 33.0 µM 67%
active: [1]; at 100.0 µM 98% | [2]; at 100.0 µM 98% | [4]; at 33.0 µM 95% | [4]; at 100.0 µM 99% | [5]; [17] 98% | [5]; at 33.0 µM 77% | [5]; [18] 100% | [5]; at 50.0 µM 84.4% | [5]; at 100.0 µM 97% | [6]; [17] 96% | [6]; [18] 100% | [6]; at 50.0 µM 84.5% | [6]; at 100.0 µM 97% | [7]; at 33.0 µM 84% | [7]; at 100.0 µM 97% | [8]; [18] 100% | [8]; at 50.0 µM 88.4% | [9]; at 100.0 µM 96% | [10]; [17] 71% | [10]; [18] 101% | [11]; at 33.0 µM 78% | [11]; [18] 101% | [11]; at 50.0 µM 84.5% | [11]; at 100.0 µM 98% | [12]; at 33.0 µM 81% | [12]; at 100.0 µM 97% | [16]; at 33.0 µM 87% | [16]; at 100.0 µM 97% | [14]; [17] 100% | [14]; [18] 100% | [14]; at 50.0 µM 86.5% | [15]; at 100.0 µM 94%
